Data published in PubChem BioAssay AID2025 (NMMLSC, 2009).
Hit rate of the full screen: of about 330,000 compounds, about 980 (0.3%) were called active. This excerpt belongs to a sample that is enriched for actives. Unmarked numbers belong to inactive results.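 The calls were made as follows: active = percent response vs DMSO below 50%; inconclusive = fewer than 70 events counted for the yeast strain; inactive = the rest.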

experiment: RPL19A-GFP expression modulators in yeast, primary screen, cell-based, S. cerevisiae, multiplex flow cytometry, MLPCN (AID 2025);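 also: median channel GFP fluorescence of the barcoded RPL19A-GFP strain; ratio of sample median GFP to plate DMSO average so 100% = DMSO; lower means less RPL19A-GFP as with rapamycin TOR inhibition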; conditions: S. cerevisiae RPL19A-GFP strain, 3 h, at 10 µM, hits give low values

Q: Which percent response vs DMSO does the source give for `CCCCc1c(O)nc2n(c1=O)CCS2` here?
A: 93.4%

Q: For `O=C(c1cc(S(=O)(=O)N2CCOCC2)ccc1Cl)N1CCOCC1`, which percent response vs DMSO is on record?
A: 112%

Q: Which percent response vs DMSO does the source give for `COc1cccc(NC(=O)CSc2nnc(Cc3ccc(OC)c(OC)c3)o2)c1` here?
A: 97.7%

Q: With `O=C(O)CSc1nccc2ccccc12` as the compound, how does the percent response vs DMSO read?
A: 102%

Q: With `Cc1ccccc1S(=O)(=O)Cc1ccc(C(=O)NCCN2CCCCC2C)o1` (configuration not stated) as the compound, how does the percent response vs DMSO read?
A: 34.3% [may fluoresce violet] (active)

Q: With `COc1ccc(C2=Nn3c(nnc3-c3ccccc3OC)SC2)cc1OC1CCCC1` as the compound, how does the percent response vs DMSO read?
A: 92.8%

Q: With `O=C1C=CC(=O)N1c1ccc(N2CCCCC2)cc1` as the compound, how does the percent response vs DMSO read?
A: 64.6%

Q: With `O=C1CN(C(=O)COc2c(Cl)cccc2Cl)c2ccccc2N1` as the compound, how does the percent response vs DMSO read?
A: 91.8%

Q: With `CC(Oc1cc2oc(=O)c3c(c2cc1Cl)CCCC3)C(=O)NCc1ccncc1` (configuration not stated) as the compound, how does the percent response vs DMSO read?
A: 14.1% [may fluoresce violet] (active)

Q: With `COc1ccccc1-n1nnnc1S(=O)(=O)Cc1ccc(Cl)cc1` as the compound, how does the percent response vs DMSO read?
A: 102%

Q: For `CCOC(=O)C1CCCN(C(=O)CSc2nnc3nc(C)cc(C)n23)C1` (configuration not stated), which percent response vs DMSO is on record?
A: 93.7%

Q: With `CC(=NNC(=O)c1ccc2nc[nH]c2c1)c1ccc(Br)cc1` as the compound, how does the percent response vs DMSO read?
A: 103%

Q: With `O=C(O)c1ccc(COc2c(F)c(F)cc(F)c2F)o1` as the compound, how does the percent response vs DMSO read?
A: 97%

Q: Which percent response vs DMSO does the source give for `O=C(CS(=O)(=O)c1cn(Cc2cccc(F)c2)c2ccccc12)N1CCCCC1` here?
A: 43% [may fluoresce violet] (active)

Q: Which percent response vs DMSO does the source give for `Cc1c(NC(=O)Nc2cccc([N+](=O)[O-])c2)c(=O)n(-c2ccccc2)n1C` here?
A: 102%

Q: Which percent response vs DMSO does the source give for `CCOC(=O)C1Nc2ccc(C(F)(F)F)cc2C2C=CCC12` (configuration not stated) here?
A: 93.3%

Q: Which percent response vs DMSO does the source give for `COCCN(CCOC)S(=O)(=O)c1ccc(C(=O)Nc2nc3c(s2)CCc2ccccc2-3)cc1` here?
A: 25.1% [may fluoresce violet] (active)

Q: Which percent response vs DMSO does the source give for `Cc1cc(=O)oc2c(C)c(OCC(=O)NCCN3CCOCC3)ccc12` here?
A: 97.4%

Q: With `COc1ccc(C(=O)NC(Cc2ccc(OC(=O)c3ccc(OC)cc3)cc2)C(=O)O)cc1` (configuration not stated) as the compound, how does the percent response vs DMSO read?
A: 96.9%

Q: Which percent response vs DMSO does the source give for `Oc1ccc2ccc3cccc[n+]3c2c1` here?
A: 100%

Q: With `COc1cc(C(=O)NC2CCN(C)CC2)ccc1Nc1ncc2c(n1)N(C1CCC(O)CC1)CCC(=O)N2C` (configuration not stated) as the compound, how does the percent response vs DMSO read?
A: 90.7%

Q: With `FC(F)(F)Oc1ccc(-c2cn3cccnc3n2)cc1` as the compound, how does the percent response vs DMSO read?
A: 30.4% [may fluoresce violet] (active)

Q: For `O=C1CSC(=S)N1c1ccc(Cl)c(Cl)c1`, which percent response vs DMSO is on record?
A: 109%

Q: For `CC(C)CCN1CCN=C1N(C)C`, which percent response vs DMSO is on record?
A: 99.1%

Q: Which percent response vs DMSO does the source give for `Cn1c(=O)oc2cc(S(=O)(=O)NCCC(=O)NCc3ccccc3Cl)ccc21` here?
A: 106%

Q: With `CCc1ccccc1S(=O)(=O)Cc1ccc(C(=O)NCCc2ccccc2)o1` as the compound, how does the percent response vs DMSO read?
A: 96.8%

Q: For `O=C(c1ccncc1)c1ccc([N+](=O)[O-])cc1`, which percent response vs DMSO is on record?
A: 98.9%

Q: With `O=C(CNC(=O)c1ccc(Cl)cc1Cl)NCC(=O)Nc1ccccc1N1CCOCC1` as the compound, how does the percent response vs DMSO read?
A: 100%

Q: With `Cc1ccc(SCC2=NNC(=O)C2)cc1` as the compound, how does the percent response vs DMSO read?
A: 38.4% [may fluoresce violet] (active)

Q: For `CCCNC(=O)C(=O)Nc1cc2c3c(c1)CCC(=O)N3CCC2`, which percent response vs DMSO is on record?
A: 100%

Q: Which percent response vs DMSO does the source give for `Cc1c2cnn(CC(=O)NCc3ccccn3)c(=O)c2c(C)n1Cc1ccc(Cl)cc1` here?
A: 28.5% [may fluoresce violet] (active)

Q: For `N#Cc1ccc(C(=O)Nc2nc(-c3cccs3)c(C(=O)C(F)(F)F)s2)cc1`, which percent response vs DMSO is on record?
A: 97.5%

Q: Which percent response vs DMSO does the source give for `Cc1ccc(SCc2cc(=O)[nH]c(N3CCCCC3)n2)cc1` here?
A: 97.5%

Q: Which percent response vs DMSO does the source give for `CSc1cccc(NC(=O)C2CCCN2S(=O)(=O)c2ccc3c(c2)CCC(=O)N3)c1` (configuration not stated) here?
A: 100%

Q: With `COc1ccc(CN2CCCC(N3CCc4ccccc4C3)C2)c(O)c1` (configuration not stated) as the compound, how does the percent response vs DMSO read?
A: 101%

Q: Which percent response vs DMSO does the source give for `COCCN(C(=O)CSCc1ccc(C)cc1)c1c(N)n(CC(C)C)c(=O)[nH]c1=O` here?
A: 93.3%

Q: For `COC(=O)c1cc(C(=O)OCC(=O)Nc2cc(C)on2)cc([N+](=O)[O-])c1`, which percent response vs DMSO is on record?
A: 41.7% [may fluoresce violet] (active)

Q: Which percent response vs DMSO does the source give for `CCOc1ccc(Br)cc1S(=O)(=O)Nc1ccc(C(=O)OC(C)C(=O)N(C)c2ccccc2)cc1` (configuration not stated) here?
A: 99.2%

Q: For `COc1cc(SC)ccc1C(=O)NNC(=O)C1COc2ccccc2O1` (configuration not stated), which percent response vs DMSO is on record?
A: 95%

Q: For `O=C(CS(=O)(=O)c1ccc(C(F)(F)F)cn1)NNC(=O)c1ccccc1`, which percent response vs DMSO is on record?
A: 99.4%

Q: Which percent response vs DMSO does the source give for `COc1cc(OC)c(C(=O)OCC(=O)N2CC(=O)Nc3ccccc32)cc1OC` here?
A: 93.3%

Q: For `O=C(CCc1ccc(S(=O)(=O)N2CCOCC2)cc1)NN=C1CCCCCCC1`, which percent response vs DMSO is on record?
A: 101%

Q: With `CCNS(=O)(=O)c1ccc(NC(=O)c2cncc(Br)c2)cc1` as the compound, how does the percent response vs DMSO read?
A: 96.5%

Q: With `CC(=O)c1ccc(N2CCN(C(=O)CCNC(=O)Cn3ccc4ccccc4c3=O)CC2)cc1` as the compound, how does the percent response vs DMSO read?
A: 104%

Q: For `CCn1cc(C(=O)OCC(=O)Nc2cccc(C)c2)c(=O)c2ccc(C)nc21`, which percent response vs DMSO is on record?
A: 96.6%

Q: Which percent response vs DMSO does the source give for `CC(C)(C)C(=O)Nc1ccc(-c2cn3cccnc3n2)cc1` here?
A: 105%

Q: Which percent response vs DMSO does the source give for `O=C(COc1ccc(-n2cnnn2)cc1)Nc1ccccc1Cl` here?
A: 33.1% [may fluoresce violet] (active)

Q: With `Cc1ccc(N2CCN(S(=O)(=O)c3ccc(F)cc3)CC2)c(C)c1` as the compound, how does the percent response vs DMSO read?
A: 94.2%

Q: For `CC(C)=CCCC1(C)C=Cc2c(ccc3c2[nH]c2cc(O)c(C)cc23)O1` (configuration not stated), which percent response vs DMSO is on record?
A: 97.2%

Q: With `O=P(c1cccs1)(c1cccs1)c1cccs1` as the compound, how does the percent response vs DMSO read?
A: 98.8%

Q: Which percent response vs DMSO does the source give for `COc1ccc(CN(Cc2ccco2)S(=O)(=O)c2ccc(S(=O)(=O)N3CCCC3)cc2)cc1` here?
A: 107%

Q: With `O=C(C1CCCO1)N(c1ccc(F)cc1)C1C=CS(=O)(=O)C1` (configuration not stated) as the compound, how does the percent response vs DMSO read?
A: 97.9%

Q: Which percent response vs DMSO does the source give for `NNC(=O)C1CC(O)CN1S(=O)(=O)c1ccc(Cl)cc1` (configuration not stated) here?
A: 101%

Q: With `CN1CCN(C2Cc3ccc(Cl)cc3Sc3ccc(F)cc32)CC1` (configuration not stated) as the compound, how does the percent response vs DMSO read?
A: 100%

Q: For `COCC(C)OC(=O)c1c(N)n(CCCN2CCOCC2)c2nc3ccccc3nc12` (configuration not stated), which percent response vs DMSO is on record?
A: 27% [may fluoresce violet] (active)

Q: For `CCCc1ccc(-c2c(C)sc(NC(=O)c3ccnn3C)c2C#N)cc1`, which percent response vs DMSO is on record?
A: 98%

Q: With `CC(=O)OC(C(=O)NCCc1ccccc1)c1cccnc1` (configuration not stated) as the compound, how does the percent response vs DMSO read?
A: 47.6% [may fluoresce violet] (active)
